Test results from PubChem BioAssay AID602248 (The Scripps Research Institute Molecular Screening Center, 2012).
About 1,700 (0.47%) of roughly 360,000 compounds were called active. Cut-off read from the data, not from the text of the source: active = activation above about 15%; inactive = the rest. What follows is part of a selection rich in actives, with near analogues and random picks from the rest.

Assay: counter-screen for M1 agonists: effect in parental CHO-K1 cells (AID 602248);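 note: untransfected CHO-K1 host cells lacking M1 receptor as counterscreen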
Details: Fluo-8 calcium fluorescence, at 3 µM, hits give high values, scaled to maximal ATP response, vehicle zero
With `CC(=O)c1ccccc1NC(=O)COC(=O)C1COc2ccccc2O1` (configuration not stated) the activation was 0.64% (inactive). With `Cc1ccccc1NC(=S)NC(=O)Cc1ccc(Cl)cc1` the activation was 21.2% (active). In the case of `CCOC(=O)N1C(=O)C[C@](Sc2ccc(C)cc2)(C(=O)OC)[C@H]1c1ccccc1`, the activation was 1.19% (inactive). For `COc1ccc(/C(N)=N/OC(=O)CCCc2ccccc2)cc1`, the activation was -0.55% (inactive). With `CCCCCCCCCCCCN1C(=O)CSC1c1cccnc1` (configuration not stated) the activation was 1.63% (inactive). With `CCC(C(=O)Nc1ccc(C(C)C)cc1)c1ccccc1` (configuration not stated) the activation was 21.5% (active). With `Fc1ccccc1CNC(=S)Nc1ccc(Cl)cc1` the activation was 11.3% (inactive). For `COc1ccccc1CNc1nc(Nc2ccccc2Cl)c2sccc2n1`, the activation was 7.11% (inactive). With `CCCc1nc(-c2ccccc2O)n(-c2ccccc2)n1` the activation was -0.09% (inactive). In the case of `COc1ccc(-n2c(Cc3cccn3C)nnc2SCC(=O)Nc2cc(C)cc(C)c2)cc1`, the activation was -0.02% (inactive). With `O=C(NCc1cn2ccsc2n1)Nc1cccc(Cl)c1` the activation was 0.23% (inactive). For `COC(=O)COc1ccc2c(=O)c(Oc3ccccc3Br)coc2c1`, the activation was 0.1% (inactive). In the case of `COc1cc(OC)c(N2CC(C(=O)Nc3cc(Cl)ccc3N3CCOCC3)CC2=O)cc1Cl` (configuration not stated), the activation was 4.62% (inactive). For `C[C@H](CO)N1C[C@H](C)[C@@H](CN(C)S(=O)(=O)c2ccc(Oc3ccccc3)cc2)OCc2cn(nn2)CCCC1=O`, the activation was 0.23% (inactive). In the case of `COc1cccc(CNn2cn[nH]c2=S)c1OCc1ccccc1`, the activation was 1.05% (inactive). In the case of `COc1cc(NC(=O)c2ccc(CNc3c(N4CCCC4)c(=O)c3=O)cc2)cc(OC)c1OC`, the activation was 0.42% (inactive). With `CCn1nnnc1SCC(=O)Nc1ccc(N(C)C)cc1` the activation was 0.31% (inactive). In the case of `Cc1ccc2oc(=O)ccc2c1`, the activation was 0.97% (inactive). For `CCCCC(CC)CNC(=O)C(=O)C1C(=O)Nc2ccccc21` (configuration not stated), the activation was -0.65% (inactive). For `O=S1(=O)CC(N2CCN(CCO)CC2)CN1C1CCCC1` (configuration not stated), the activation was 0.24% (inactive). In the case of `COc1ccc(C2(C)NC(=O)N(CC(=O)c3ccc4c(c3)OCO4)C2=O)cc1` (configuration not stated), the activation was 9.33% (inactive). For `CN(C(=O)CN(CCO)CC(=O)N(C)C(C)(C)Cc1ccccc1)C(C)(C)Cc1ccccc1`, the activation was 30.2% (active). For `Cc1cccc(C)c1NC(=S)N(Cc1cccnc1)Cc1ccccc1Cl`, the activation was 19.6% (active). With `CC(C)(C)C(=O)NNC(=O)c1ccc(Oc2cc(Cl)cc(Cl)c2)o1` the activation was 0.25% (inactive). In the case of `COc1ccc(-c2c(-c3ccc(OC)cc3O)nc(C)nc2C(F)(F)F)cc1`, the activation was -0.31% (inactive). With `CC/C(C)=N/Nc1nc2sc3c(c2c(=O)[nH]1)CC(C)(C)OC3` the activation was 0.65% (inactive). For `COc1cc(C(=O)NCc2ccc3c(c2)cc(C)n3C)cc(OC)c1OC`, the activation was -0.48% (inactive). With `O=C(CC(=O)N/N=C\c1cccc(Cl)c1Cl)NCc1ccccc1` the activation was 6.61% (inactive). In the case of `Cn1nnc(NC(=S)NC(=O)c2ccccc2)n1`, the activation was 0.43% (inactive). In the case of `O=C(CSc1ccc(-c2ccc(F)cc2)nn1)Nc1ccc2c(c1)OCCO2`, the activation was 6.26% (inactive). For `CSc1ncccc1C(=O)Nc1nc2ccc(F)cc2s1`, the activation was 3.35% (inactive). In the case of `CSc1c(SCc2ccccc2)cnn(Cc2ccccc2)c1=O`, the activation was 18.2% (active). For `O=C(CSc1ccc(-c2ccco2)nn1)Nc1cccc(F)c1`, the activation was 16.7% (active). With `Cn1nnnc1SCC(=O)NNC(=O)c1ccc(Br)cc1` the activation was -0.47% (inactive). With `CC(OC(=O)CN1C(=O)C2CCCCC2C1=O)C(=O)Nc1ncc(Cl)cc1Cl` (configuration not stated) the activation was 0.87% (inactive). In the case of `Cc1ccc(S(=O)(=O)n2cccc2CO)cc1`, the activation was -0.4% (inactive). For `COc1ccc(-c2[nH]ncc2CN(C)Cc2c(C)n[nH]c2C)c(OC)c1`, the activation was 1.07% (inactive). For `CCc1ccccc1NC(=O)Cc1cn(C)c2ccccc12`, the activation was 8.41% (inactive). In the case of `CCCCN1C(=O)C(=O)N(CC(=O)Nc2cccc(C(C)=O)c2)C1=O`, the activation was -0.29% (inactive). For `COc1ccc(CC(=O)NC(C)c2ccc(Cl)c(Cl)c2)cc1S(=O)(=O)N1CCOCC1` (configuration not stated), the activation was 2.98% (inactive). With `COc1cccc(CNc2nc(NCc3ccccc3OC)nc3ccsc23)c1` the activation was 8.82% (inactive). For `Cc1cccc(C(=O)N2CCc3c([nH]c4ccccc34)C2CC(C)C)n1` (configuration not stated), the activation was 16.4% (active). In the case of `COc1ccc(C(C)NC(=O)C23CC4CC(CC(C4)C2)C3)cc1` (configuration not stated), the activation was -0.13% (inactive). In the case of `CC1CCc2[nH]c3ccc(C(=O)N(C)CC(=O)Nc4cccc(F)c4)cc3c2C1` (configuration not stated), the activation was 2.26% (inactive). For `COc1ccc(NC(=O)c2sc(N3CCOCC3)nc2-c2ccccc2)c(OC)c1`, the activation was 1.26% (inactive). With `Cc1ccc(S(=O)(=O)N(C)C)cc1NC(=O)COC(=O)C1COc2ccccc2O1` (configuration not stated) the activation was 1.48% (inactive). In the case of `CCOC(=O)C1CCN(CCC(=O)Nc2cccc(C)c2)CC1`, the activation was 6.98% (inactive). With `CC(C)(C)C1CCC(=O)N2CCC[C@]2(c2ccccc2)C1` (some centres not stated) the activation was -0.26% (inactive). With `O=C(Nc1cccc(Cl)c1)Nc1ccccc1NS(=O)(=O)c1cccs1` the activation was 15.3% (active). With `CC(=O)c1cccc(NC(=O)[C@@H](NC(N)=O)C(C)C)c1` the activation was -0.09% (inactive). With `CCC(CC)C(=O)Nc1c2c(nn1-c1ccc(C)cc1)CS(=O)(=O)C2` the activation was -0.47% (inactive). With `CCOC(=O)[C@H]1[C@H]2COc3ccc(Cl)cc3[C@@H]2N2C(=O)c3cc(C)ccc3NC(=O)[C@@]12C` the activation was -0.51% (inactive). In the case of `Cc1ccccc1N/C(SCc1ccc(Cl)cc1)=C(/C#N)C(N)=O`, the activation was 0.43% (inactive). For `O=C1CCC[C@@H]2CC(N3CCCCC3)C[C@@H]3CCN1[C@H]23` (some centres not stated), the activation was 0.27% (inactive). In the case of `CCCc1ccc(C(=O)COC(=O)CN2C(=O)NC3(CCCCC3C)C2=O)cc1` (configuration not stated), the activation was 5.23% (inactive). In the case of `Fc1ccccc1COc1ccccc1CNCc1ccncc1`, the activation was 4.4% (inactive). In the case of `CS(=O)(=O)/C(C#N)=C/c1cccn1S(=O)(=O)c1ccc([N+](=O)[O-])cc1`, the activation was 0.19% (inactive). For `O=C(CCCOc1ccccc1)Nc1cccc(C(=O)O)c1`, the activation was 0.45% (inactive). For `Cc1ccc(Cn2c(C)c(C(=O)NCc3ccccc3C(F)(F)F)sc2=O)cc1`, the activation was 0.82% (inactive). In the case of `COc1ccc(CSc2nnnn2-c2ccc(O)cc2)cc1F`, the activation was 7.29% (inactive). For `CC1(c2ccc(Cl)cc2)NC(=O)N(CC(=O)c2ccc3c(c2)OCO3)C1=O` (configuration not stated), the activation was 16.4% (active). For `CN1C(=O)c2cccc3c(N)ccc(c23)C1=O`, the activation was 28.8% (active). In the case of `CCOC(=O)COc1ccc(Cl)cc1C1NC(=O)NC(C)=C1C(C)=O` (configuration not stated), the activation was 0.08% (inactive). In the case of `CC(C)CCN1C(=O)c2ccc(C(=O)Nc3cccc(S(N)(=O)=O)c3)cc2C1=O`, the activation was 1.4% (inactive). For `COc1cccc(CNCCc2c[nH]c3ccccc23)c1OCc1ccccc1F`, the activation was 23.3% (active). With `S=C1Nc2cc(Cl)ccc2Sc2ccccc21` the activation was 1.17% (inactive). For `CCCOc1cc(C)c(S(=O)(=O)n2nnc3ccccc32)cc1C`, the activation was 0.16% (inactive). In the case of `CC(=O)c1c(C)[nH]c(C(=O)COC(=O)c2cccc(S(=O)(=O)N(C)c3ccccc3)c2)c1C`, the activation was 17.5% (active). For `CCCCc1ccc(S(N)(=O)=O)cc1`, the activation was 1.03% (inactive). For `CC1CCC2(CC1)NC(=O)N(CC(=O)c1ccc3c(c1)OCO3)C2=O` (configuration not stated), the activation was 1.72% (inactive). With `CCCCNC(=O)c1nc(C2CCN(S(=O)(=O)c3ccc(F)c(F)c3)CC2)oc1-c1cccc(C(F)(F)F)c1` the activation was 2.76% (inactive). In the case of `N#C/C(=C\c1ccc(N2CCOCC2)o1)C(=O)N1CCOCC1`, the activation was 4.52% (inactive). For `Cc1c(C(=O)NCc2ccc(C#N)cc2)sc(=O)n1Cc1ccc(C(=O)N(C)C)cc1`, the activation was -0.19% (inactive). With `O=C(Nc1ncc([N+](=O)[O-])s1)C1COc2ccccc2O1` (configuration not stated) the activation was 15.9% (active). In the case of `CN1CCN(C(=O)c2cnn(-c3ccccc3)c2NC(=O)c2ccc([N+](=O)[O-])cc2)CC1`, the activation was 0.79% (inactive). With `O=C(CC(NC(=O)c1ccccc1)c1ccccc1)Nc1ccc(F)c(F)c1` (configuration not stated) the activation was 8.06% (inactive). For `COC(=O)c1cc(C(=O)OCC(=O)Nc2cc(C)on2)cc([N+](=O)[O-])c1`, the activation was 0.23% (inactive). In the case of `C=CCN1C2CCCC1CC(NC(=S)Nc1cccc(OC)c1)C2` (configuration not stated), the activation was 1.29% (inactive). In the case of `O=C(Nc1nnc(C2CC2)s1)c1ccccn1`, the activation was 0.38% (inactive). In the case of `CCSc1nc2sc3c(c2c(=O)[nH]1)CC(C)(C)OC3`, the activation was 0.45% (inactive). With `COc1ccc2c(c1)[C@H]1[C@H](CO2)[C@H](c2ccccc2)[C@]2(C)C(=O)Nc3cc(F)c(F)cc3C(=O)N12` the activation was 0.27% (inactive). With `N#CC1(NC(=O)COC(=O)CCN=C2NS(=O)(=O)c3ccccc32)CCCCC1` the activation was 1.21% (inactive). With `OCC[C@H]1C[C@H](O)[C@@H](O)[C@]2(Cc3ccccc3CO2)O1` the activation was 0.07% (inactive). With `CCCCC(=O)NNC(=S)NC(=O)C(c1ccccc1)c1ccccc1` the activation was 86% (active). With `Oc1ccccc1N1CCN(c2ncnc3sc(-c4ccccc4)cc23)CC1` the activation was 18.6% (active). For `O=S1(=O)CCOC[C@H](CC2CCCCC2)N1Cc1ccc(F)cc1`, the activation was -0.24% (inactive). In the case of `COc1ccc(C(=O)NNC(=S)NC(=O)c2ccccc2)cc1`, the activation was 38.2% (active). In the case of `Cc1ccc2c(CN3CCN(S(=O)(=O)c4ccccc4C(F)(F)F)CC3)cc(=O)oc2c1`, the activation was 6.94% (inactive). In the case of `Cc1ccccc1Nc1nc(N)nc(CSc2ccccc2)n1`, the activation was 0.45% (inactive). In the case of `CN(C)CCCCCN(C)Cc1cc2ccccc2o1`, the activation was 0% (inactive). With `COc1cc(/C=C/C(=O)O)cc(S(=O)(=O)Nc2ccccc2C(=O)NCCc2ccccc2)c1OC` the activation was -0.11% (inactive). In the case of `COc1ccc(CCNC(=O)CSc2nnc3ccc(-c4ccncc4)nn23)cc1`, the activation was 0.28% (inactive). In the case of `CC(C)S(=O)(=O)c1csc(NC(=O)Nc2ccc(Cl)cc2)c1Cl`, the activation was 16% (active). For `CC(O)CNCCOc1cccc(Oc2ccccc2)c1` (configuration not stated), the activation was 1.52% (inactive). For `Cc1onc(-c2ccccc2)c1C(=O)NNC(=S)NC(=O)c1ccc(F)cc1`, the activation was 28.7% (active). In the case of `O=C(Nc1cc(S(=O)(=O)N2CCCCC2)ccc1Cl)C1COc2ccccc2O1` (configuration not stated), the activation was 3.15% (inactive). In the case of `O=C(CCc1ccccc1)Nc1nn[nH]n1`, the activation was 1.57% (inactive). For `CC(=O)c1ccc(NC(=O)CSC(=S)N2CCCC2)cc1`, the activation was 1.41% (inactive). With `CC/C(=N\NC(=S)NC(C)C)c1ccc(OC(F)F)cc1` the activation was 0.04% (inactive). In the case of `N#C/C(=C/c1ccc(N2CCCCC2)o1)C(=O)NCCc1c[nH]c2ccccc12`, the activation was 24.1% (active). In the case of `Cc1nc(N)c(Br)c(C)c1Br`, the activation was -0.78% (inactive). For `Cc1oc2nc(SCC(=O)Nc3ccc(S(N)(=O)=O)cc3)nc(NC(=O)c3ccccc3)c2c1C`, the activation was 0.44% (inactive). For `COc1cccc(CNc2nc(NCc3cccs3)nc3ccsc23)c1`, the activation was 24.7% (active). In the case of `COc1cc(NC(=O)Nc2ccc(C)cc2)cc([N+](=O)[O-])c1`, the activation was 15.6% (active). For `COc1ccc(OCC(O)CNC(=O)Nc2ccc(Cl)cc2)cc1` (configuration not stated), the activation was 1.9% (inactive). For `CC(C)NC(=O)c1ccc(Sc2ccccc2)c([N+](=O)[O-])c1`, the activation was -0.3% (inactive). For `COc1cc(OC)cc(C(=O)OCC(=O)Nc2sccc2C(N)=O)c1`, the activation was 9.07% (inactive). With `O=C(COC(=O)c1ccc(F)cc1)NCC1COc2ccccc2O1` (configuration not stated) the activation was 1.54% (inactive). For `CC(=O)Nc1c(-c2ccc(C)cc2)nc2ccc(Cl)cn12`, the activation was -0.07% (inactive). In the case of `CC(C)N(Cc1ccccc1)C(=S)Nc1ccc(OC(F)F)cc1`, the activation was 3.54% (inactive). For `COc1cc(OC)cc(C(=O)NNC(=O)CCOc2ccccc2OC)c1`, the activation was 0.49% (inactive). For `CCSC1=NCCN1S(=O)(=O)c1ccc(F)cc1`, the activation was 0.73% (inactive).
